Measurements published in PubChem BioAssay AID686979 (National Center for Advancing Translational Sciences (NCATS), 2013).
Hit rate of the full screen: of about 420,000 compounds, about 50,000 (12%) were called active. Roughly 26% stayed inconclusive and do not appear here. For the sample, actives were picked, then their nearest neighbours and some compounds at random. Values without a mark were called inactive. The call rests on the fitted dose curve; in most records, active means well fitted inhibition curve with a large enough effect; inconclusive means small, poorly fitted or top-dose-only effect; inactive means flat fitted curve, though single readings scatter.

Assay: qHTS for Inhibitors of human tyrosyl-DNA phosphodiesterase 1 (TDP1): qHTS in cells in presence of CPT; further: nearly all actives have a fitted effect of over 55% in size
Conditions: chicken DT40 Tdp1-/-;hTDP1 cells + 20 nM CPT, ATP luminescence, 48 h; series mostly up to 46.2 µM; activity change, negative = growth inhibition: at the top concentration
Summary of the method: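 Chicken DT40 Tdp1-/- cells stably complemented with human TDP1 were seeded at 400 cells/well in medium containing 20 nM camptothecin, exposed to pin-transferred compounds, and grown at 37 °C for at least 48 hr. Viability was read as ATP luminescence.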
On the % scale 0 is the no-effect control and ±100 the full control effect; potency means the concentration at half of the fitted maximal effect.

Structure (SMILES)	activity change, negative = growth inhibition	Potency
COC(=O)Cn1cnc2scc(-c3ccc(C)c(C)c3)c2c1=O	7.8%	–
CCOC(=O)c1nn(-c2ccccc2F)c2nc(Nc3ccccc3)cc(=O)n12	-11%	–
COc1ccc(C(=O)NCCNc2ccc([N+](=O)[O-])cn2)cc1	-12.2%	–
Nc1cccc(CCc2nc3ccccc3[nH]2)c1	-2.04%	–
CCC1C(=O)NCCN1C(=O)c1ccc2nc(Cc3ccc(OC)cc3)oc2c1 (stereo not given)	-10.2%	–
CN(C(=O)C1CCN(c2ncnc3c2nc2n3CCCCC2)CC1)C1CCCCC1	–	20.6 µM (active)
Cc1cccc(N2CCN(S(=O)(=O)c3ccc(-c4cc(C)no4)s3)CC2C)c1 (stereo not given)	–	inactive
Cc1csc2nc(COC(=O)c3ccc(NC(=O)COc4ccccc4F)cc3)cc(=O)n12	–	18.4 µM (active)
Oc1ccc2ccccc2c1C=Nc1ccccc1	1.22%	–
Cc1ccc(S(=O)(=O)Nc2nc(C)cc(N/N=C/c3ccc(O)cc3)n2)cc1	-0.757%	–
C/C=C(\C)C(=O)OC1C(OC(=O)C2(C)OC2C)c2cc3ccc(=O)oc3cc2OC1(C)C (stereo not given)	14.7% [at 9.04 µM]	–
COc1ccc(S(=O)(=O)N2CCN(CC(=O)N3CCOCC3)CC2)cc1OC	0.861%	–
NC(=O)C1(Nc2ccc(-c3ccccc3)cc2)CCCC1	-22%	–
CCOC(=O)C1CCCN(C(=O)c2ccc3c(c2)sc2nc(-c4ccc(CC)cc4)cn23)C1 (stereo not given)	–	4.11 µM (active)
CN(C)C(=O)c1cccc(-c2cnc3c(NC=O)cc(-c4ccc(C(=O)N5CCOCC5)cc4)cn23)c1	–	29.1 µM (active)
O=C(O)C1CCN1C1CCCCC1 (stereo not given)	1.27%	–
COCCNC(=O)C1CCCN(Cc2ccccc2Cl)CC1 (stereo not given)	-11%	–
CC(C)Oc1ccc(CNC(=O)C2CCN(c3nc4ccccc4n(C)c3=O)CC2)cc1	-5.18%	–
CCC(Oc1ccccc1C)C(=O)Nc1ccc(S(=O)(=O)Nc2cc(C)on2)cc1 (stereo not given)	7.59%	–
Nc1ncnc2c1ncn2[C@@H]1O[C@H](C(=O)NS(=O)(=O)c2c(Cl)nc3sccn23)[C@@H](O)[C@H]1O	2.79%	–
CCn1ccnc1CN(C)C(=O)c1ccc2nc(Cc3ccc(OC)cc3)oc2c1	-18.1%	–
CC(C)Cn1cc(-c2cncc3nccn23)cn1	5.95%	–
C/C(CC(=O)NC(C)(C)C)=N\NC(=O)c1ccco1	5.55%	–
C/C(CC(=O)NC(C)c1ccccc1)=N\NC(N)=S (stereo not given)	3.94%	–
CCOC(=O)c1ccccc1NC(=O)CSc1nc2c(sc(=S)n2CC)c(=O)[nH]1	-25.9%	–
CCOC(=O)C1CCCN(S(=O)(=O)c2ccc(-n3cnnn3)c(C)c2)C1 (stereo not given)	-25.7%	–
CCCCn1c(N)c(N(CCOC)C(=O)c2cccc(S(=O)(=O)N(C)c3ccccc3)c2)c(=O)[nH]c1=O	0.657%	–

Structure (SMILES)	activity change, negative = growth inhibition	Potency
Cc1ccccc1OCCOc1ccc([N+](=O)[O-])cc1/C=N/n1cnnc1	–	1.16 µM (active)
C[C@@H]1CC[C@]2(O[C@@H](CCO)C[C@H](O)[C@H]2O)O1	-8.7%	–
COc1cccc(N2CCN(c3ccc4nnc(CCC(=O)N5CCN(C)CC5)n4n3)CC2)c1	-12.6%	–
COc1ccc(-n2nc3c(c2NC(=O)c2ccc(N4C(=O)CCC4=O)cc2)CSC3)cc1	25.1%	–
CSc1nnc(NC(=O)c2nc(S(=O)(=O)Cc3ccc(C)cc3)ncc2Cl)s1	–	6.51 µM (active)
CN(Cc1ccc(C(F)(F)F)cc1)C(=O)[C@H]1O[C@@H](n2cnc3c(N)ncnc32)[C@H](O)[C@@H]1O	-2.52%	–
COc1cccc(COC(=O)C2CCN(S(=O)(=O)c3cccs3)CC2)c1OC	-0.942%	–
O=c1[nH]c(NCCO)nnc1Cc1ccc(Cl)cc1	0.596%	–
CC(=O)N1c2ccccc2CC1C(=O)N1CCN(c2ccc(F)cc2)CC1 (stereo not given)	-18.4%	–
N#Cc1ccc(Oc2ccc(C(F)(F)F)cc2NC(=O)c2ccc(F)cc2)cc1	-18.8%	–
COc1ccccc1NC(=O)COC(=O)c1ccccc1SCC(=O)N1CCCC1	-18.2%	–
CCOC(=O)C1=CCC(c2ccc(F)cc2)N(S(=O)(=O)c2ccc(C)cc2)C1 (stereo not given)	–	16.4 µM (active)
CCCC(C)C(=O)OCC(=O)Nc1c(Br)cc(C)cc1Br (stereo not given)	3.63%	–
Cc1ccc(NC(=O)c2cnc(SCC(=O)NCC3CCCO3)n(C)c2=O)cc1 (stereo not given)	–	11.6 µM (active)
C[C@]12CC[C@H](O)CC1=CCC1C2CC[C@@]2(C)C1CC[C@@H]2NC(=O)CCC(=O)O (stereo not given in full)	3.29%	–
O=C(CCC1CCCN(Cc2ccc(O)c(Cl)c2)C1)NCc1ccccc1F (stereo not given)	-19%	–
COC(=O)C1=CN(Cc2ccc(OC)cc2)C=C(C(=O)OC)C1c1ccc(O)c(OC)c1	-10.8%	–
CCCNC(=O)c1cc(C2CCCCN2C(=O)OC)on1 (stereo not given)	-14.1%	–
Cc1cc(C)cc(C(=O)NC2C(=O)N3C(C(=O)O)=C(CSc4nnc(C)s4)CSC23)c1 (stereo not given)	-7.95%	–
COc1ccc(C2CC(=O)NC(=O)C2)cc1	7.32%	–
Cc1cccc(-n2ncc3c(=O)[nH]c(SCC(=O)Nc4cc(C)on4)nc32)c1	-28.7%	–
CCCn1c(N)c(C(=O)CSc2nnc(-c3cccnc3)n2-c2ccc(C)cc2C)c(=O)[nH]c1=O	-6.68%	–
CCc1ccc(NC(=O)CC2C(=O)NCCN2C(=S)Nc2ccccc2)cc1 (stereo not given)	-7.73%	–
CN(C)C(=O)c1cccc(-c2cnc3sc(NCc4ccc5c(c4)OCO5)nn23)c1	–	16.4 µM (active)
COC(=O)CN1C(C)=Nc2ccc(Br)cc2C1c1ccccc1 (stereo not given)	-16.9%	–
COc1ccc(-c2csc(NC3OC(=O)c4ccccc43)n2)cc1 (stereo not given)	–	11.6 µM (active)
CC(C)(C)C(=O)NC(NC(=S)Nc1ccc(S(N)(=O)=O)cc1)C(Cl)(Cl)Cl (stereo not given)	-7.12%	–

Structure (SMILES)	activity change, negative = growth inhibition	Potency
O=C(O)c1ccc(/C=N/NC(=O)c2ccc(Br)cc2)cc1	0.528%	–
O=C(CCC(=O)n1ncc2ccccc21)NCc1ccccc1Cl	-1.16%	–
O=C(Nc1ccccc1)N1CCC(C(=O)N2CCN(Cc3ccccc3)CC2)CC1	-23.9%	–
Cc1cc(C)cc(OCC(=O)Nc2c(C(=O)c3ccccc3)oc3ccccc23)c1	-27.4%	–
CCn1ncc(CNC(=O)C2(C)CC2(Br)Br)c1C (stereo not given)	0.642%	–
COc1ccccc1NC(=S)NC(=O)C(C)C	15.3%	–
CC(=O)OCc1cc2cc(C)ccc2[nH]c1=O	-29.4%	–
CN1CCN(CC#CCC2(O)c3ccccc3-c3ccccc32)CC1	-12.5%	–
Cc1ccc2[nH]cc(CCNC(=O)C3CCCCC3)c2c1	-21.5%	–
COc1ccccc1N(C)S(=O)(=O)c1ccc(C(=O)N2CCC(C(N)=O)CC2)cc1	-21%	–
Cc1cccc(N2CCN(C(=O)CCn3c(=O)c4cccn4c4cccnc43)CC2C)c1 (stereo not given)	–	3.66 µM (active)
O=C(Nc1n[nH]c(C(F)(F)F)n1)c1cccs1	-21.7%	–
O=C(CN1C(=O)/C(=C\c2ccc(C(F)(F)F)cc2)Sc2ccccc21)NCc1ccco1	–	18.4 µM (active)
CCN(CC)CC(=O)Nc1nn(-c2ccccc2)nc1C(N)=O	-6.91%	–
Cc1nc(SCC(=O)Nc2ccc(C(=O)O)cc2)n[nH]1	9.68%	–
Cc1cc(Nc2cccc(C(F)(F)F)c2)nc2ccc(NC(=O)c3ccc(=O)[nH]c3)cc12	–	16.4 µM (active)
Cc1ccn(CC(=O)N2N=C(C(F)F)CC2(O)C(F)F)n1 (stereo not given)	-25.3%	–
O=C(NCCCO)C(=O)Nc1c2c(nn1-c1ccccc1)CSC2	-5.46%	–
C=CCn1c(SCC(=O)Nc2nc3ccccc3s2)nnc1-c1ccccc1O	-15.4%	–
COc1ccc(C(=O)CN2C(=O)NC3(CCc4ccccc43)C2=O)c(OC)c1 (stereo not given)	-14.2%	–
C[C@H](CO)N1C[C@H](C)[C@@H](CN(C)S(=O)(=O)c2ccc(F)cc2)OCc2cnnn2CCCC1=O	-11.4%	–
CCC(=O)Nc1ccc(C(=O)Nc2cccc(OC)c2)cc1	5.12%	–
COc1ccc(/C=C/c2noc(-c3ccccc3O)n2)cc1OC	-13.4%	–
CCC(=O)c1ccc(OCC(=O)Nc2ccc3nc(C)sc3c2)cc1	–	16.4 µM (active)
CCc1nc2ccc(C(=O)Nc3cccc(OC)c3)cn2c1N(CCC(C)C)CCN(C)C	-98.8%	–
C=CCn1c2ccccc2c2nnc(SC(CC)C(=O)Nc3nc(C)c(C(=O)OCC)s3)nc21 (stereo not given)	–	11.6 µM (active)
CNC(=O)COC(=O)c1cc(-c2ccc(OC)cc2)nc2ccccc12	-3.71%	–

Structure (SMILES)	activity change, negative = growth inhibition	Potency
COC(=O)c1cc(NC(=O)Cc2ccccc2[N+](=O)[O-])ccc1Cl	-7.47%	–
CCOc1ccc(S(=O)(=O)N/N=C(\C)c2ccc(Cl)c(Cl)c2Cl)cc1	1.94%	–
CC(C)[C@H](NC(=O)N1CCn2c1nc1ccccc12)C(=O)NC1CC1	3.89%	–
CN(Cc1ccc(CNC[C@H]2O[C@@H](n3cnc4c(N)ncnc43)[C@H](O)[C@@H]2O)o1)S(C)(=O)=O	-7.47%	–
COc1cccc(NC(=O)NCCN2CCCCC2)c1	-17.9%	–
CC1(C)CN(c2ccc(-c3ccnc4ncnn34)cc2)C1=O	-8.25%	–
C=CCNC(=S)N/N=C/c1ccc(C)s1	–	4.61 µM (active)
O=C(/C=C/c1ccc(F)cc1)NCCNC(=O)/C=C/c1ccc(F)cc1	-1.15%	–
COc1ccc(-c2cc(-c3ccccc3)nc3c2COc2ccc(Cl)cc2-3)cc1	-28.4%	–
COc1ccc(C(=O)N/N=C(\C)CC(=O)Nc2ccc(Cl)cn2)cc1	22.2%	–
O=C1c2cccc3cccc(c23)C(=O)N1c1cccc(O)c1	-18.4%	–
COc1ccc(C(=O)Nc2onc3c2CCCC3)cc1	-28.1%	–
COc1ccc(S(=O)(=O)NCC(=O)NCc2cc(=O)n(C)c(=O)n2C)cc1F	2.06%	–
COc1ccccc1C(c1nnnn1CC1CCCO1)N1CCN(c2ccccc2)CC1 (stereo not given)	-0.846%	–
COc1ccc(NC(=O)C2CCCN(S(=O)(=O)c3cccc4nonc34)C2)cc1Cl (stereo not given)	–	inactive
O=C(O)C1CCCN1c1nc(Cl)ccc1[N+](=O)[O-] (stereo not given)	7.86%	–
COc1ccc(NC(=O)Nc2cccc(-c3noc(C)n3)c2)cc1	-3.37%	–
COc1cc(OC)cc(C(=O)NC2CCN(C(=O)N3c4ccccc4Sc4ccccc43)CC2)c1	–	29.1 µM (active)
O=C(O)c1ccc(NN=CC2=C(N3CCOCC3)/C(=C/c3ccccc3)CC2)cc1	–	1.46 µM (active)
COc1ccc2c(c1)C(C)=CC(C)(C)N2C(=O)CNCc1ccc2c(c1)OCO2	–	20.6 µM (active)
COc1ccc(CNC(=O)CN2C(=O)NC3(CCCc4sccc43)C2=O)cc1 (stereo not given)	6.22%	–
Fc1ccc2[nH]c3c(N4CCSCC4)ncnc3c2c1	–	11.6 µM (active)
O=C(NC1=CC(=O)c2ccccc2C1=O)c1ccccc1	–	0.651 µM (active)
C=CCn1c(CCNC(=O)c2cccs2)n[nH]c1=S	-7.48%	–
